Experimental data as given in ChEMBL document CHEMBL3988442, “University of Dundee, Small-Polar-MMV Screening Library” (2021).
For some of these results: Potency and affinity values are given separately.

Assays:
Set-up in all cases: scale not given: direction of the effect not stated beside the values
[1] = molecular target: Protein translocase subunit SecA (Escherichia coli (strain K12)) (UniProt P10408); test: Assay to Identify E. coli SecA ATPase Inhibitors; assay type: functional; conditions: 30 µM
Sequence of Protein translocase subunit SecA (Escherichia coli (strain K12)) (P10408 whole entry): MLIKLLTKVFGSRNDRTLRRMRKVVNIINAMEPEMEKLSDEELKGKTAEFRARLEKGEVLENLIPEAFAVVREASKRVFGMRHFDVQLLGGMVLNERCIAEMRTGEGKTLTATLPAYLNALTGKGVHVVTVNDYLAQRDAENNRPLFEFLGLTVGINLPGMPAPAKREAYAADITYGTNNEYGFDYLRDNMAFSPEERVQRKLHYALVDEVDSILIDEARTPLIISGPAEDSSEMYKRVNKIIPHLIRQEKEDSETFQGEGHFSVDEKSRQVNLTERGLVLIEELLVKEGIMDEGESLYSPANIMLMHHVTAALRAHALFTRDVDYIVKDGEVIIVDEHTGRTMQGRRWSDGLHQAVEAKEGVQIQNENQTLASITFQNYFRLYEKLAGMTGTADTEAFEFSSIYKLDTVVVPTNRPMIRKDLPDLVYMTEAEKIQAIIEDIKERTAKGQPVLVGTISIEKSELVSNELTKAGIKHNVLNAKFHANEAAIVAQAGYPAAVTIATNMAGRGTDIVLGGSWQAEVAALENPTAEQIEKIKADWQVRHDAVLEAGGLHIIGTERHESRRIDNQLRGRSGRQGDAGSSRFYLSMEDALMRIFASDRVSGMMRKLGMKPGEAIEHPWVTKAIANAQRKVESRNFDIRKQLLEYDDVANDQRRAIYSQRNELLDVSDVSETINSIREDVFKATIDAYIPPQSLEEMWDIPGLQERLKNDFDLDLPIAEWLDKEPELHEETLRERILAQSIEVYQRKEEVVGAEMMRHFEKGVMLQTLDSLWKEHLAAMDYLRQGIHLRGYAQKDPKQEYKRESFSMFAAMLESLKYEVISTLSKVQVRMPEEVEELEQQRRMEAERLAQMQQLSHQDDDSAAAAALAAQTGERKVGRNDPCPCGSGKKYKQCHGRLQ

[2] = molecular target: T1, Ubiquitin-activating enzyme e1, putative (Leishmania donovani (strain BPK282A1)) (UniProt E9BSI1); test: Leishmania donovani Ubiquitin Activating Enzyme (LdE1); assay type: functional; conditions: 30 µM
T1 sequence (whole entry): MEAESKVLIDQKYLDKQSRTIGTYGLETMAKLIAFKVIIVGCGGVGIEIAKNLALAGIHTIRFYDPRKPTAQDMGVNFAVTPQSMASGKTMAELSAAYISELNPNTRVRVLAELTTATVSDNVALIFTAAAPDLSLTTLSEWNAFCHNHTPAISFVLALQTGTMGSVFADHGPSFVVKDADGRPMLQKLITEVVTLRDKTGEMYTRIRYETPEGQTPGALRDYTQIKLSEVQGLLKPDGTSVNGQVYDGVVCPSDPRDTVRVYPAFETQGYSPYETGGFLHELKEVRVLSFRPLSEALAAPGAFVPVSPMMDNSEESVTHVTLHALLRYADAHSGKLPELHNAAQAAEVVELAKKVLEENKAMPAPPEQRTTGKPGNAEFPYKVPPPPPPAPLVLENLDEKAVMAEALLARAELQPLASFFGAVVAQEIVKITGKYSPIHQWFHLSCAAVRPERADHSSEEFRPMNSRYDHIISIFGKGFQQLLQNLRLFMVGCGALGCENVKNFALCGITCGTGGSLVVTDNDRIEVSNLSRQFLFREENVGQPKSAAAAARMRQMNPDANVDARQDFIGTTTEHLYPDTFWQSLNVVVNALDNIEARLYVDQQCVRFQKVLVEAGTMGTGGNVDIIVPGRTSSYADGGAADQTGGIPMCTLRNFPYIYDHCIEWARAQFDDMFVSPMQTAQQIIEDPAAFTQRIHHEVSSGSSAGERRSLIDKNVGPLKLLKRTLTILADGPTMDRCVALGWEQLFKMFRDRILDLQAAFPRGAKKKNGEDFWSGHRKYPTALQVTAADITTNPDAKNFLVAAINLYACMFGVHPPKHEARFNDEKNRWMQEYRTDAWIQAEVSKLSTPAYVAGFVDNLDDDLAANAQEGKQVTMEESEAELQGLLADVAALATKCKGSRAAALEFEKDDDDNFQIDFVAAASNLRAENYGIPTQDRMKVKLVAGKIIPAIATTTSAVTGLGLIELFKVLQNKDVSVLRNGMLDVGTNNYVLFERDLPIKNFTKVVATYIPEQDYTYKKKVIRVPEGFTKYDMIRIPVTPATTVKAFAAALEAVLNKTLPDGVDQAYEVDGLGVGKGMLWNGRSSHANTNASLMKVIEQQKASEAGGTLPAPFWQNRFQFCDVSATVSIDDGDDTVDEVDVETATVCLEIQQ

[3] = molecular target: AMP-activated protein kinase, AMPK (Homo sapiens) (UniProt P54646+O43741+P54619+Q9UGJ0+Q9Y478+Q13131+Q9UGI9); test: AMP-dependent Kinase enzyme assay. An in vitro enzyme assay that detects ADP turnover that is directly proportional to AMPK activity. This uses naive AMPK that is activated during the assay with MK-8722; assay type: functional; conditions: 30 µM
[4] = molecular target: Sialic acid-binding Ig-like lectin 9 (Homo sapiens) (UniProt Q9Y336); test: Hs-Siglec9 ALPHAscreen SOP 20170721; conditions: 10 µM
Sequence of Sialic acid-binding Ig-like lectin 9 (Homo sapiens) (Q9Y336 whole entry): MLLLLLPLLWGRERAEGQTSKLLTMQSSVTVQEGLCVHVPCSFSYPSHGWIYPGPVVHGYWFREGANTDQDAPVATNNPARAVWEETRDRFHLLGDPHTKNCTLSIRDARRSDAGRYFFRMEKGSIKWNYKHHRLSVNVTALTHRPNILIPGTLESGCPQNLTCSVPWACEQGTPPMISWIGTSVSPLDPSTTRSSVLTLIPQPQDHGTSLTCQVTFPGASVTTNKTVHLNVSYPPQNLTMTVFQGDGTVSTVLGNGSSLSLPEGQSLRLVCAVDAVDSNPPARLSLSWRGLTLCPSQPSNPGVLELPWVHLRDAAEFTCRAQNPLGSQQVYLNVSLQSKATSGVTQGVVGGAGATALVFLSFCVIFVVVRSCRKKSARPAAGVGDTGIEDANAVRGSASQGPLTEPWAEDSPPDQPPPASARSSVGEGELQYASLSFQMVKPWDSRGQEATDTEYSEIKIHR

[5] = test system: Trypanosoma cruzi; test: Trypanosoma cruzi phosphomannomutase and mannose-1-phosphate guanylyltransferase assay; assay type: functional; conditions: 10 µM
[6] = molecular target: T2, Arginase-2, mitochondrial (Homo sapiens) (UniProt P78540); test: in vitro enzyme assay to detect the production of urea directly proportional to the activity of Arginase II; assay type: functional; conditions: 33.3 µM; further: in the data most compounds retested in dose-response had high values
T2 sequence (whole entry): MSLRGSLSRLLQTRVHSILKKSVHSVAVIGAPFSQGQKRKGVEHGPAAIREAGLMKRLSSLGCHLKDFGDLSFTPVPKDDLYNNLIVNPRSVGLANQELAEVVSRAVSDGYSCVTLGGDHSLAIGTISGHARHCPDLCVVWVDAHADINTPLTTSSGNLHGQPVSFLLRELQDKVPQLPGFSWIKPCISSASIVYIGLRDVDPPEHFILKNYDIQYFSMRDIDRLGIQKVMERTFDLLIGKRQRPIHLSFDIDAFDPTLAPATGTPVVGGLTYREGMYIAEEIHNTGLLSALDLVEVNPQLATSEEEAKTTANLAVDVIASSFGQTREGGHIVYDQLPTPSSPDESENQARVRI

[7] = molecular target: T3, Proteasome subunit beta (Trypanosoma cruzi) (UniProt O96673); test: Trypanosoma cruzi proteasome chymotrypsin-like activity (TcProtChymo) assay.; further: in the data most compounds retested in dose-response had high values; assay type: functional; conditions: 9.37 µM
T3 sequence (whole entry): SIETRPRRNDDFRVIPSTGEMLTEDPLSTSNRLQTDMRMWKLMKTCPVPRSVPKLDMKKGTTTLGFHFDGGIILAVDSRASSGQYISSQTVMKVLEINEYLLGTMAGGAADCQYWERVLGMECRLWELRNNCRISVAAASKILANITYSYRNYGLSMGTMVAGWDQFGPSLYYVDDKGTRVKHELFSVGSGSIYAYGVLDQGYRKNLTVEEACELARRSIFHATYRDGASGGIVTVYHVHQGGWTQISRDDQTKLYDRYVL

[8] = species on record: Homo sapiens; test: To identify inhibition of the IFN signalling (Jak-Stat) pathway via expression of an eGFP reporter gene under the control of an IFN-stimulated response element (ISRE) containing MxA promoter.; assay type: functional; conditions: 30 µM
[9] = molecular target: T4, Tyrosyl-tRNA synthetase, putative (Trypanosoma cruzi (strain CL Brener)) (UniProt Q4DSP6); test: Trypanosoma cruzi tyrosyl tRNA synthetase (TcYRS) _High Tyrosine SOP; assay type: functional; conditions: 30 µM; further: in the data most compounds retested in dose-response had high values
T4 sequence (whole entry): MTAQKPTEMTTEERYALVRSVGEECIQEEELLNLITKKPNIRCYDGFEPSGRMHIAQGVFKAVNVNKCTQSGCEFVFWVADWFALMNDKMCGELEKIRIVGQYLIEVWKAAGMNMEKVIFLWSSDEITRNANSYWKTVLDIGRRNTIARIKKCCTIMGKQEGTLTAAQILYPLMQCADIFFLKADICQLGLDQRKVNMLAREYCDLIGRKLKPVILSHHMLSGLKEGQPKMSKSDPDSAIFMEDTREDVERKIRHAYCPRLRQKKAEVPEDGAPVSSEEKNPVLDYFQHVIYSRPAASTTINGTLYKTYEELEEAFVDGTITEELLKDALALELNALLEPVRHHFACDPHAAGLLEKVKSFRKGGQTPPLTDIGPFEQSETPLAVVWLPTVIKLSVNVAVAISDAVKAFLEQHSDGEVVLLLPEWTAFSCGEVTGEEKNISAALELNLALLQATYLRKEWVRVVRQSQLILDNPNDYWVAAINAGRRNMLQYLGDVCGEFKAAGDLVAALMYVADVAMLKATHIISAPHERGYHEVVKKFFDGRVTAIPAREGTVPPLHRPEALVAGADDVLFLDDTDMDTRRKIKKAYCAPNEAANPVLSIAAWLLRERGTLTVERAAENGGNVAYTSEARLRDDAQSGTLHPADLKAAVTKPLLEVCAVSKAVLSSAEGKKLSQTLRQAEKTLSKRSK

[10] = molecular target: T4, Tyrosyl-tRNA synthetase, putative (Trypanosoma cruzi (strain CL Brener)); test: Trypanosoma cruzi tyrosyl tRNA synthetase (TcYRS) SOP; assay type: functional; conditions: 30 µM
[11] = molecular target: Chromo domain-containing protein 1 (Saccharomyces cerevisiae (strain ATCC 204508 / S288c) (Baker's yeast)) (UniProt P32657); test: ScCHD-1 Enzyme Inhibition Assay; assay type: functional; conditions: 30 µM; further: in the data most compounds retested in dose-response had high values
Sequence of Chromo domain-containing protein 1 (Saccharomyces cerevisiae (strain ATCC 204508 / S288c) (Baker's yeast)) (P32657 whole entry, the tested form may be a part): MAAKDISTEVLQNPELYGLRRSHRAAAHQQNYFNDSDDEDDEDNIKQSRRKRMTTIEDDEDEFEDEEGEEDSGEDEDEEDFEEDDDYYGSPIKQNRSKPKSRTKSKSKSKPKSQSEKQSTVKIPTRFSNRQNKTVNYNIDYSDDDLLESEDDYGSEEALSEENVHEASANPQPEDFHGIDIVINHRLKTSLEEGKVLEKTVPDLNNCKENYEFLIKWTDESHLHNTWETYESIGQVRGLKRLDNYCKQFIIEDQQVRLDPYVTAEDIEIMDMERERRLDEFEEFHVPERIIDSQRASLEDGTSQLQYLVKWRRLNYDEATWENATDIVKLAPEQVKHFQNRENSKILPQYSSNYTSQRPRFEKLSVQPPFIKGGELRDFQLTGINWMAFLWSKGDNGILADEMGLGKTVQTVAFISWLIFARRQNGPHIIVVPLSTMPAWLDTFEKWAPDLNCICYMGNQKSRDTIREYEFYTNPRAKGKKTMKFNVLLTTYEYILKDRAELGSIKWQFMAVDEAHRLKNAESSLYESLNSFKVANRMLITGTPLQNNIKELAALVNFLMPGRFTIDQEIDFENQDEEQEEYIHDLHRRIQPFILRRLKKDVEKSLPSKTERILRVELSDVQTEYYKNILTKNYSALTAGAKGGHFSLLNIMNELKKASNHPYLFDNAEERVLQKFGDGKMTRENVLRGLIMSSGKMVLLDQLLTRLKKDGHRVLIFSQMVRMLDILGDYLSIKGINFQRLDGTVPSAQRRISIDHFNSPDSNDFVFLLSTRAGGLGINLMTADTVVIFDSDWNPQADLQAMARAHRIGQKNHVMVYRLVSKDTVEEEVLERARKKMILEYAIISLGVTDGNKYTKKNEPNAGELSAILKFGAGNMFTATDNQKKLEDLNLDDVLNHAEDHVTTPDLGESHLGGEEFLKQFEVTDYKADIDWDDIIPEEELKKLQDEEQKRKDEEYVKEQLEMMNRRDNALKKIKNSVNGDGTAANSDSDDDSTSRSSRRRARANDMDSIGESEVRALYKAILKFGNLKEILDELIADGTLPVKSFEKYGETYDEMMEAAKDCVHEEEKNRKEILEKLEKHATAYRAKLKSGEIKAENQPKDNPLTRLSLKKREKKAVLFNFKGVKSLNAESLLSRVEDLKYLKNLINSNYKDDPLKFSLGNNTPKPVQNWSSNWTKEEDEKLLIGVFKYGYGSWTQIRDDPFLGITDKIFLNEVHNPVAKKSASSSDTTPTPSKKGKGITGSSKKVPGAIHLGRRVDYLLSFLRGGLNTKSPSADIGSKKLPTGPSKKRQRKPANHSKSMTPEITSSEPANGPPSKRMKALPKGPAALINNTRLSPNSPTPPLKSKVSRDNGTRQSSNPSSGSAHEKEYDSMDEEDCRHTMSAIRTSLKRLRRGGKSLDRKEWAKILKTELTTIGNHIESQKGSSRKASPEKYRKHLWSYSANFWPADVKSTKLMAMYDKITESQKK

SMILES | Percent Effect [1] [%] | Percent Effect [2] [%] | Percent Effect [3] [%] | Percent Effect [4] [%] | Percent Effect [5] [%] | Percent Effect [6] [%] | Percent Effect [7] [%] | Percent Effect [8] [%] | Percent Effect [9] [%] | Percent Effect [10] [%] | Percent Effect [11] [%]
CCOCCCNC(=O)c1cc(C(C)C)nc(N2CCCCCC2)n1 | 0.305 | -12 | 4.38 | -7.72 | -5.5 | -16 | 16.3 | 17 | 10.6 | 12.8 | -11.2
CCn1c(CN(C)C)nnc1C1CCN(Cc2cccc(OC)c2)CC1 | 2.78 | 10.4 | -4.93 | 7.22 | -3.64 | -12.4 | 16 | 10.6 | 4.3 | 11.1 | 0.325
NC(=O)C1CCN(c2nc3nccc(-c4ccccc4)c3c(=O)[nH]2)CC1 | -4.01 | 2.74 | -6.46 | 3.02 | 6.75 | -7.19 | 14.8 | 5.49 | 1.04 | 6.17 | -5.09
O=C(CCc1c[nH]cn1)N1CC[C@@H](c2ccc3ccccc3c2)[C@H](O)C1 | -5.41 | 10.7 | -4.75 | 24.9 | 5.16 | 8.85 | 9.77 | 15.3 | 7.1 | 13.6 | 106
COCCN1CC[C@@H](O)[C@@H]1Cc1ccccc1 | 1.28 | 6.67 | 2.24 | 0.614 | -10.4 | -8.63 | 10.7 | -7.47 | 2.12 | 0 | -7.73
CCCSCC(=O)Nc1ncn(CC(=O)NCc2ccccc2)n1 | -2.05 | 8 | -1.58 | 7.45 | 3.6 | 13.5 | 12.9 | 4.31 | 6.01 | 16.1 | -6.22
Cc1cnn(CC2CN(Cc3nnc(-c4occc4C)o3)CCO2)c1 (stereo unspecified) | -3.52 | 10.8 | 142 | -3.99 | 3.06 | -0.924 | -0.898 | 16 | 7.92 | 23.2 | -5.94
Cc1nc(C)n(CC2CCCN(CC(=O)Nc3c(C)n[nH]c3C)C2)n1 (stereo unspecified) | -1.71 | 13.2 | -0.0642 | 9.58 | 3.76 | 0.766 | 8.69 | -1.17 | 5.39 | 17.1 | -9.15
CCc1c(C(=O)N2CCN(c3ncccn3)CC2)cnn1C(C)(C)C | -1.49 | 21.1 | -5.24 | 0.163 | 0.0934 | 1.44 | 13.3 | 9.72 | 4.43 | 18.5 | -8.38
N#Cc1ccc(OCCNc2cccc(C(=O)N3CCOCC3)c2)cc1 | -3.6 | 15.6 | -1.62 | 14.6 | 6.98 | -8.28 | 17.1 | 16.8 | 2.15 | 13.6 | 0.249
Cc1cc(O)c(OCC(=O)/N=c2\[nH]cc(C)s2)cn1 | -5.77 | 18.4 | 3.17 | 0.981 | 3.6 | -5.92 | 5.85 | -4.26 | 5.32 | 10.4 | -2.08
